Molecules are shown by their SMILES. Out of some 52,000 compounds screened, about 4,300 (8.3%) were called active. The sample as a whole holds a higher share of actives than the screen did. Values without a mark were called inactive. Cut-off read from the data, not from the text of the source: active = survival mostly below about 52% (no sharp cut-off); inactive = mostly above about 56%.

The subject of the assay is DeltatarO mutant. As to the kind of experiment: growth inhibition of S. aureus wild type versus tarO mutant, primary screen, teichoic acid synthesis inhibitors, RN4220, OD600 (AID 463173). Particulars: OD600, 18 h, active compounds read low, screened at 18.75 µg/mL (by protocol).
On to `Cc1cccc(-c2nc(S(=O)(=O)c3ccccc3)c(N3CCN(c4ccccc4)CC3)o2)c1`, for which the survival is 112%.
For the compound `COc1ccccc1NC(=O)C1=C(C)Nc2nnnn2C1c1ccc(C(F)(F)F)cc1` (stereo not given), the survival is 66%.
Consider `COc1ccc(N(CC(=O)Nc2cccc(C(C)=O)c2)S(=O)(=O)c2ccccc2)c(OC)c1`, for which the survival was 48% (active).
`COCCn1c(SCC(=O)c2ccc(OC)cc2)nc2cc(C(=O)NC3CCCC3)ccc2c1=O`: the survival was 94%.
As to `C=CCn1c(SCc2cccnc2)nnc1-c1ccncc1`, the survival is 88%.
`Cc1ccc(C)c(N2CCN(C(=O)C3CCCN(S(=O)(=O)c4cccc5nonc45)C3)CC2)c1` (stereo not given): the survival was 76%.
Take `COc1cccc(NC(=O)C2CCCN(c3nnc(-n4c(C)ccc4C)s3)C2)c1` (stereo not given): the survival was 79%.
Turning to `O=C(Nc1cccc(Cl)c1)c1c(NC(=O)C(F)(F)F)sc2c1CCCC2`, the survival is -2% (active).
Turning to `O=C(NC1CCCC1)c1ccc2c(c1)N(Cc1ccccc1F)C(=O)c1ccccc1S2`, the survival is 81%.
Consider `CCN1CCc2c(sc(NC(=O)c3ccc(S(=O)(=O)N(C)C4CCCCC4)cc3)c2C(N)=O)C1`, for which the survival is 80%.
For the compound `Cc1ccc(-c2noc(CNC(C)C)n2)cc1`, the survival is 77%.
`Cc1ccc(S(=O)(=O)N2CCN(Cc3ccccc3Cl)CC2)cc1`: the survival is 13% (active).
Then `COc1ccc(/C=C(\C#N)c2nc(-c3cc(Cl)ccc3OC)cs2)cc1`, with 91%; and `O=C(Cn1ncc2c3ccccc3n(Cc3cccc(Cl)c3)c2c1=O)NCc1cccs1`, with 99%.
On to `CCOC(=O)c1cc(-c2ccc(F)cc2)n(CCC(=O)NCc2ccccc2OC)c1C`, for which the survival was 52% (active).
Regarding `COCCCn1c(=O)c2sccc2n2c(CCCC(=O)NCc3ccc(F)cc3)nnc12`, the survival was 92%.
With `O=C(COCc1cc(-c2cccs2)on1)N1CCN(c2cccc(Cl)c2)CC1`, the survival was 37% (active).
For the compound `Cc1ccc(S(=O)(=O)c2nc(-c3cccc(C)c3)oc2N2CCN(c3ccccc3)CC2)cc1`, the survival was 114%.
The figure for `Cc1ccc(C(=O)N2CCC(C)CC2)cc1NC(=O)c1nsc2ccccc12` is 96%.
The figure for `O=C(OCCN1CCOCC1)c1ccccc1` is 88%.
In the case of `O=C(CSc1ncc2c(n1)-c1ccc(Cl)cc1N(Cc1ccccc1)S2(=O)=O)Nc1ccc(F)c(F)c1`, the survival is 131%.
For `COc1ccc(OC)c(NC(=O)CSc2ccc(-c3sc(C)nc3C)nn2)c1`, the survival was 83%.
With `COc1ccc(C)cc1NC(=O)CSc1nc2ccccc2nc1N1CCOCC1`, the survival was 73%.
For `Cc1cc(C)n(-c2nc3ccccc3nc2Nc2cccc(C(F)(F)F)c2)n1`, the survival was 75%.
Turning to `Cc1ccc(CNC(=O)c2ccc3c(O)c(S(=O)(=O)c4ccc(Cl)cc4)c(=O)[nH]c3c2)cc1`, the survival is 84%.
In the case of `Cc1ccc(S(=O)(=O)NC2(C(F)(F)F)C(=O)Nc3c2c(=O)[nH]c(=O)n3-c2ccccc2)cc1` (stereo not given), the survival was 89%.
The figure for `O=C(Nc1ccccc1C(F)(F)F)N1CCC2(CC1)Oc1ccccc1C(=O)N2Cc1ccccc1F` is 67%; for `CCOc1ccc(NC(=O)C(C)Sc2nnc3cc(C)c4ccccc4n23)cc1` (stereo not given) it is 73%.
Regarding `Cc1cc(Br)ccc1NC(=O)C(NS(=O)(=O)c1cccs1)c1ccccc1` (stereo not given), the survival was 31% (active).
For `CCN(c1ccc(OC)cc1)S(=O)(=O)c1ccc2[nH]c3c(c2c1)CCCCC3`, the survival is 80%.
With `COc1ccc(-c2cc3c(=O)n(CC(=O)Nc4cc(C)ccc4C)ccn3n2)cc1`, the survival was 88%.
Take `COc1ccc(CCNC(=O)c2c[nH]n3c(=O)c(Cc4ccccc4Cl)c(C)nc23)cc1OC`: the survival was 32% (active).
Consider `CCc1nn(Cc2cc(C)ccc2C)c(=O)c2cc3cc(C)ccc3n12`, for which the survival was 95%.
In the case of `Fc1ccc(N2CCN(c3ncnc4onc(-c5ccc(Cl)cc5)c34)CC2)cc1`, the survival was 65%.
Turning to `CCCCOc1ccc(Cn2c(=O)sc3ccccc32)cc1`, the survival is -1% (active).
With `COc1ccc(-c2noc(CNC(=O)c3ccccc3Br)n2)cc1`, the survival was 51%.
Regarding `COc1ccccc1CNC(=O)CCCn1c(=O)c2ccccc2n(CC(=O)Nc2c(C)cc(C)cc2C)c1=O`, the survival is 166%.
`O=C(COc1ccccc1[N+](=O)[O-])Nc1cc(-c2nc3cc(Cl)ccc3o2)ccc1Cl`: the survival is 66%.
Turning to `Cc1cccc(N2CCN(C(=O)CCn3c(=O)c4cccn4c4cccnc43)CC2)c1C`, the survival is 59%.
Then `Cc1ccc(NC(=O)CN2C=NS(=O)(=O)c3ccccc32)c(C)c1`, with 99%; and `O=C(NCc1ccc2c(c1)CCN2C(=O)c1ccccc1)Nc1cccc(C(F)(F)F)c1`, with 123%.
Then `CCCNC(=O)c1ccc2c(c1)nc1n2CCCCC1`, with 94%; and `CC(=O)Nc1ccccc1-c1nc2ccccc2n(C(C)C(=O)Nc2cccc(C)c2C)c1=O` (stereo not given), with 100%.
In the case of `CCOC(=O)c1c(NC(=O)c2cc(-c3cccc(Cl)c3)on2)sc(C)c1C`, the survival is 56% (active).
Then `CC(=O)Nc1c(C)nn(-c2ccccc2)c1N1CCC(C(=O)Nc2ccc(C)cc2Cl)CC1`, with 72%; and `COc1ccc(-n2c(SCc3ccccc3F)nc3c([nH]c4ccccc43)c2=O)cc1OC`, with 68%.
The figure for `CCOc1ccc(NC(=O)C2CCN(S(=O)(=O)c3ccc4c(c3)oc(=O)n4C)CC2)cc1` is 91%; for `C=Cn1cccc1C(=O)O` it is 83%; for `O=C(CN1CCSc2ccccc21)N1CCN(c2ccc(F)cc2)CC1` it is 88%.
The figure for `COc1ccc(C(=O)N(Cc2ccco2)Cc2ccco2)cc1` is 58%; for `CCOc1ccccc1NC(=O)c1cc(S(=O)(=O)NC2CCCC2)ccc1F` it is 81%.
On to `Cc1cccc(CNC(=O)c2ccc(Cn3c(SCc4ccccc4)nc4cccnc43)cc2)c1`, for which the survival is 92%.
In the case of `CCOC(=O)CNC(=O)c1cc2c(=O)n3cccc(C)c3nc2s1`, the survival was 179%.
Consider `CCn1c(C(=O)N2CCC(C(=O)N3CCN(c4ccc(OC)cc4)CC3)CC2)cc2sccc21`, for which the survival was 49% (active).
On to `O=C1C2C3C=CC(C3)C2C(=O)N1CCN1C(=O)C2C3C=CC(C3)C2C1=O` (stereo not given), for which the survival is 101%.
Then `Cc1ccc(CCNC(=O)Cn2ncc3c([nH]c4ccccc43)c2=O)cc1`, with 102%.
For `CCN(Cc1ccccc1)Cc1c(O)ccc2oc(C)c(C(=O)Nc3ccccc3C)c12`, the survival was 29% (active).
Consider `O=c1n(Cc2cccc(C(F)(F)F)c2)c2ccccc2c2nc(-c3ccccc3)nn12`, for which the survival was 80%.
As for `COc1ccc(OCC(=O)Nc2ccc(-c3nc4cc(C)cc(C)c4o3)cc2)cc1`, the survival is 75%.
As to `Cc1ccc(N(C)C(=O)c2sc3nc4n(c(=O)c3c2C)CCCC4)cc1C`, the survival was 64%.
With `COc1ccc(OCC(=O)Nc2ccc(N3CCN(S(C)(=O)=O)CC3)cc2)cc1`, the survival is 97%.
For the compound `CCOC(=O)c1c(C)[nH]c(C)c1S(=O)(=O)N1CCC(C(=O)Nc2ccc(C)c(N(C)C)c2)CC1`, the survival was 84%.
As for `CCOC(=O)N1CCN(C(=O)c2c(C)nn(-c3cccc(C)c3)c2-n2cccc2)CC1`, the survival was 20% (active).
As for `COc1ccc2nc(NC(=O)c3nc(SC(C)C)ncc3Cl)sc2c1`, the survival was 93%.
In the case of `Cc1ccc(Cl)cc1N(C)C(=O)c1cc2c(Cl)nc3ccccc3c2s1`, the survival is 54%.
Take `CCOC(=O)c1c(NC(=O)COc2ccccc2Br)sc2c1CCCCC2`: the survival was 40% (active).
As for `Cc1ccccc1COC(=O)c1ccc(-c2nnn(Cc3ccccc3F)n2)cc1`, the survival is 54%.
Take `CCOC(=O)c1[nH]c(C)c(CCC(=O)NCc2ccc(OC(C)C)cc2)c1C`: the survival was 80%.
For `COc1ccc(CC(=O)NC2CCN(CC(=O)c3ccc(F)cc3)CC2)cc1OC`, the survival was 108%.
As to `Cc1ccc(-n2nnnc2SCC(=O)NCCc2ccccc2)cc1C`, the survival is 42% (active).
Regarding `COc1ccccc1C(O)(C(=O)NNc1cccc(Br)n1)c1ccccc1OC`, the survival was 73%.
The figure for `COC(=O)c1c(NC(=O)CCCOc2ccccc2C)sc2c1CCC2` is 4% (active).
As for `CN(Cc1ccccc1)c1nc2c(S(=O)(=O)c3ccccc3)nnn2c2ccsc12`, the survival was 70%.
Then `CCC(=O)N1CCc2cc(S(=O)(=O)CCC(=O)N3CCN(c4cccc(C)c4C)CC3)ccc21`, with 98%.
As to `CCc1ccc(S(=O)(=O)Nc2ccc(-c3ccc(N4CCCCCC4)nn3)cc2)cc1`, the survival is 95%.
The figure for `CCCC(CCC)C(=O)Nc1cccc(-c2cn3cccnc3n2)c1` is 83%; for `COc1ccc(NC(=O)c2sc3nc(C(F)(F)F)cc(C)c3c2N)cc1OC` it is 140%.
The figure for `COc1ccc(CNC(=O)c2cnc(N3CCCC3)nc2C)cc1` is 71%.
Then `CCn1c(NN)nc2sc3c(c2c1=O)CC(C)(C)OC3`, with 104%; and `COc1cc(NC(=O)c2cc(Cl)c(OC)c(Cl)c2)ccc1NC(=O)c1cc2ccccc2o1`, with 82%; and `Cc1ccc(-c2cc(NC(=O)COc3c(C)cc(C)cc3C)on2)cc1`, with 67%.
Regarding `COc1cccc(CNS(=O)(=O)c2ccc3c(c2)C(C(C)C)C(=O)N3)c1` (stereo not given), the survival is 129%.
Regarding `CCCCNC(=O)CSc1nc2cc3c(cc2c(=O)n1Cc1ccc(C(=O)NCCc2ccc(OC)c(OC)c2)cc1)OCO3`, the survival is 85%.
Then `COc1cccc(NC(=O)CSc2nc3c([nH]c4ccccc43)c(=O)n2-c2ccccc2)c1`, with 76%; and `CCCCCC1CC(CC(=O)Nc2nncs2)C(=O)O1` (stereo not given), with 110%.
`Cc1ccc(C)c(N2CCN(C(=O)Cn3cnc4nc5c(cc4c3=O)CCCC5)CC2)c1`: the survival is 87%.
Consider `Cc1ccc(Nc2sc(C(=O)c3ccc(F)cc3)c(N)c2S(=O)(=O)c2ccc(C)cc2)cc1`, for which the survival is 116%.
With `Cc1ccc(CCNC(=O)c2cc3sccc3n2Cc2ccc(F)cc2)cc1`, the survival is 87%.
As to `CCc1cccc(NC(=O)Nc2ccc3c(c2)N(C)C(=O)c2ccccc2S3)c1`, the survival was 26% (active).
With `Cc1ccc(CNC(=O)CN2C(=O)CCn3nc(-c4ccccc4)cc32)cc1`, the survival was 72%.

Values taken from PubChem BioAssay AID463173 (ICCB-Longwood Screening Facility, Harvard Medical School, 2010).
